Source: PubChem BioAssay (several laboratories)
hgDAF12 agonist: H. glycines DAF-12 receptor agonists, primary screen, cell-based, luminescence, HEK293, GAL4 fusion, UAS-luciferase. HEK293 GAL4-hgDAF12 UAS-luciferase reporter, agonist luminescence; normalized to butyrate control. activation, % at 6.8 µM. AID 687014, 2013. Nuclear hormone receptor DAF-12 (Heterodera glycines), GAL4 fusion. actives 1.8% (n = 370,000);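 active = activation above a cutoff set at the mean of all screened compounds plus 3 SD, cut at about 10% in these data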;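 note: 0% = DMSO wells and 100% = sodium butyrate wells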
DAX1 inh-1: DAX1 (NR0B1) inhibitors, primary screen, cell-based, HEK293, Gal4-DAX1, luciferase luminescence; AID 504766, 2011; Nuclear receptor subfamily 0 group B member 1 (Homo sapiens), P51843; actives 0.99% (n = 340,000); HEK293 Gal4-DAX1 luciferase reporter; inhibition, % at 6.75 µM;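 active = inhibition above the mean over all tested compounds plus 3 SD, cut at about 4.2% in these data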;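 note: 0% = DAX1-transfected cells with DMSO and 100% = empty-vector control cells with DMSO; inhibition shows as a rise in luminescence from relieved DAX1 repression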
ssDAF12 agonist: S. stercoralis DAF-12 nuclear receptor activators, primary screen, cell-based, luminescence, HEK293, GRIP1 co-expression, lit1-tk-luc; HEK293 ssDAF-12/GRIP1 lit1-tk-luc reporter; % of 3 µM dafachronic acid response; actives 1% (n = 370,000); Nuclear hormone receptor DAF-12 (Strongyloides stercoralis); activation, % at 6.8 µM;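 active = activation above the mean over all tested compounds plus 3 SD, cut at about 0.9% in these data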;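 note: 0% = DMSO-only wells and 100% = 3 µM delta7-dafachronic acid wells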
hcDAF12 agonist: H. contortus DAF-12 nuclear receptor activators, primary screen, cell-based, luminescence, HEK293, lit1-tk-luc reporter; HEK293 hcDAF-12 lit1-tk-luc reporter; 0% DMSO, 100% Δ7-dafachronic acid; activation, % at 6.8 µM; actives 1.4% (n = 370,000);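 active = activation above the mean of all tested compounds plus 3 SD, cut at about 5.5% in these data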;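 note: 100% = response to 3 µM Δ7-dafachronic acid high control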
DAX1 inh-2: DAX1 (NR0B1) inhibitors on StAR promoter, primary screen, cell-based, luminescence, SF-1 (NR5A1), full-length DAX-1; HEK293T StAR-luciferase reporter, SF-1/DAX-1 repression relief; inhibition, % at 6.8 µM; actives 1.1% (n = 370,000);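 active = inhibition above the mean over all tested compounds plus 3 SD, cut at about 3.6% in these data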;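 note: 0% = DAX-1 cells with DMSO and 100% = cells lacking DAX-1 with DMSO; higher inhibition means more luminescence from relief of DAX-1 repression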
NR1D1 modulator: modulators of Rev-erb alpha DNA binding, primary screen, biochemical, FITC-DNA, fluorescence polarization, uHTS. Nuclear receptor subfamily 1 group D member 1 (Homo sapiens), P20393. Rev-erbα–FITC-DNA binding, 90 min. activity, % at 10 µM. actives 0.79% (n = 370,000);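 active = activity above about 14%, limit read from the data; passing the limit was not always enough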;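 note: 0% = DMSO wells with 35 nM protein and 100% = DMSO wells with 750 nM protein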
Target sequence (P20393 whole entry, looked up): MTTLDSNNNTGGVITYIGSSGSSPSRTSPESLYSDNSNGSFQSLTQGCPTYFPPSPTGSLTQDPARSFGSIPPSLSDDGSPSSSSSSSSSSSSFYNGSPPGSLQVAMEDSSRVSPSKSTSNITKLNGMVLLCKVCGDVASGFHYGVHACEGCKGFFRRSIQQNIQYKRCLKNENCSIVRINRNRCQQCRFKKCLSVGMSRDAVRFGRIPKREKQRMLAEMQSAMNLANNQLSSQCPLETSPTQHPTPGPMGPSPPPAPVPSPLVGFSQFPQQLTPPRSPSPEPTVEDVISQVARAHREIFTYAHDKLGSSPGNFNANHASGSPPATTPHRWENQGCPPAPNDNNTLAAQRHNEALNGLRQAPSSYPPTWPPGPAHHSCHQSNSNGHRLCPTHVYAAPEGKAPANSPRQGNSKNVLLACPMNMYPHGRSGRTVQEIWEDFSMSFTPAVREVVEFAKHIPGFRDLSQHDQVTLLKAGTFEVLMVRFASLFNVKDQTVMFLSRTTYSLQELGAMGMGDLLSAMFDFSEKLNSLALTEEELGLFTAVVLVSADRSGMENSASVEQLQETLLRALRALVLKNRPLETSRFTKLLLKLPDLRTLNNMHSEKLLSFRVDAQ
Rev-erbA confirm: modulators of Rev-erb alpha DNA binding, confirmation, biochemical, FITC-DNA, fluorescence polarization, single point; actives 61% (n = 3,000); AID 1259319, 2017; 90 min; activation, % at 25 µM; shares compounds with NR1D1 modulator;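 active = activation at or above a set limit, or at least 3 SD above the negative control mean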;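 note: 0% = 35 nM protein with DMSO and 100% = 750 nM protein high control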
RORg DNA counter: modulation of RORgamma DNA binding, dose response, counter-screen for Rev-erb alpha modulator project, biochemical, fluorescence polarization, FITC-DNA; shares compounds with NR1D1 modulator; purified RORgamma protein-FITC-DNA binding; IC50, µM; actives 8% (n = 910);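 active = Compounds whose fitted half-maximal concentration for disrupting protein-DNA binding is below 10 micromolar; the record names Rev-erb in its text, so the target is in doubt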
Active calls of the source: *; i = inactive; . = no result shown. In the library only some 4.8% were active in any assay of this set; here they are far more common.

SMILES	hgDAF12 agonist	DAX1 inh-1	ssDAF12 agonist	hcDAF12 agonist	DAX1 inh-2	NR1D1 modulator	Rev-erbA confirm	others
O=C(Cn1sc2ccccc2c1=O)Nc1ccccc1	3	0	-1	1	1	15*	-4
O=C(Nc1ccc(C(F)(F)F)cc1)OC1CCC12CCC(c1ccccc1)CC2 (stereo not drawn)	3	.	-1	-1	0	-1	.
CSc1nc2ccc(NC(=O)C3=NN(c4ccccc4)C(=O)CC3)cc2s1	-3	-1	-1	1	-1	-3	.
COCCCOc1cc(C[C@@H](C[C@H](N)[C@@H](O)C[C@H](C(=O)NCC(C)(C)C(N)=O)C(C)C)C(C)C)ccc1OC	.	.	.	.	.	-4	.
O=C(CCc1ccccc1)N[C@H]1[C@@H](OC(=O)c2ccc([N+](=O)[O-])cc2)CCC[C@]12C(=O)N(Cc1ccccc1)c1ccccc12	2	.	-1	-1	1	4	.
COc1ccc(Nc2nc(C)cc(C)c2C(N)=O)cc1	3	2	0	1	0	-3	.
COc1cc(NC(=O)c2ccc(-c3ccc(F)c(F)c3)c3ccoc23)cc(OC)c1OC	0	.	-2	0	-1	18*	-1
CCc1cc2c(C)ccc(C)c2nc1SCC(=O)Nc1cc(C)on1	-1	0	-1	-1	0	24*	8
COc1ccc(-n2c(SCC(=O)Nc3ccc(Oc4ccccc4)cc3)nnc2-c2ccc(C)cc2)cc1	-3	.	-1	-1	0	-8	.
CCOC(=O)C1=C(C)N=c2s/c(=C\c3ccc(OCC(=O)O)cc3)c(=O)n2C1c1ccccc1OC (stereo not drawn)	-2	2	-1	1	0	-2	.
Cc1c(Br)ccc(NC(=O)Cn2nc(-c3cccs3)ccc2=O)c1C	0	0	-1	-1	0	50*	42*	RORg DNA counter=>40
COc1ccc(-c2nc(-c3cccs3)c(-c3cccs3)[nH]2)cc1OC	-1	-2	-2	-4	-2	44*	64*	RORg DNA counter=>40
CC(=O)Nc1sc(C)c(C)c1C(=O)OCC(=O)NCc1ccc(Cl)cc1	-1	1	-1	2	-1	24*	9
COc1ccc(OC)c(CN2C(=O)CSCCC2(C)c2nnnn2C2CCCC2)c1 (stereo not drawn)	2	.	-1	4	0	-12	.
CCc1nc(SCC(=O)NCCc2ccccc2)c2oc3ccccc3c2n1	0	0	-1	0	0	62*	69*	RORg DNA counter=>40
C[C@H](CO)N1C[C@H](C)[C@@H](CN(C)C(=O)c2ccncc2)OCc2cn(nn2)CCCC1=O	3	.	0	-1	0	0	.
CCc1sc(C(=O)Nc2nc(-c3ccccn3)cs2)cc1C	.	-2	.	.	.	.	.
Cc1ccc(C(O)c2ncc(-c3ccc(F)cc3)[nH]2)c(C)c1 (stereo not drawn)	-3	.	-1	-1	-1	6	.
c1ccc(OCc2nnc(-c3ccccc3)o2)cc1	8	1	-1	0	3	1	.
C=CCn1c(SCCNC(C)=O)nc2cc(-c3ccccc3)sc2c1=O	0	2	-1	-1	0	49*	54*	RORg DNA counter=>40
COc1ccc(C/C(N)=N/O)cc1	1	0	-1	0	0	-1	.
O=C(c1cc(-c2ccncc2)nc2ccc(Cl)cc12)N1CCN(Cc2ccc3c(c2)OCO3)CC1	-4	-1	-1	2	0	5	.
Cc1ccc(Nc2nnc(SC3CCOC3=O)s2)cc1 (stereo not drawn)	2	1	-2	-2	0	1	.
O=S(=O)(c1ccccc1)c1nc(-c2ccccc2)oc1N1CCCC1	-2	1	-2	-1	1	16*	-7
C/C(=N\NC(=O)CSc1nnc(-c2ccccc2)n1-c1ccc(C)cc1)c1ccc(-c2ccccc2)cc1	-1	.	-1	-2	0	-14	.
SMILES	hgDAF12 agonist	DAX1 inh-1	ssDAF12 agonist	hcDAF12 agonist	DAX1 inh-2	NR1D1 modulator	Rev-erbA confirm	others
Cc1cc2c(s1)c1cnn(Cc3ccccc3F)c(=O)c1n2C	-1	-1	-1	-1	0	33*	18*
COc1ccc2cc(C(=O)NCc3ccccc3)c(=O)oc2c1	0	1	-1	-2	0	40*	11
CCCCOc1ccc(N(CC(=O)NC2CCCCC2)C(=O)c2snc(C(N)=O)c2N)cc1	0	2	-1	-1	0	64*	41*	RORg DNA counter=i
Cc1ccc(/C=C/C(=O)c2nc3ccccc3[nH]2)cc1	-1	1	-1	-3	-1	3	.
O=C(NCc1ccccc1)C(c1cc2ccccc2o1)n1c(=O)c(-c2ccccc2)nc2ccccc21 (stereo not drawn)	5	.	1	4	3.8*	47*	28*	RORg DNA counter=>40
COc1cc2c3nnc(-c4ccc(F)cc4)c-3cn(Cc3ccc(F)cc3)c2cc1OC	-1	-3	-1	-2	-1	35*	27*
O=C(O)/C=C/C(=O)Nc1ccccc1-c1ccccc1NC(=O)/C=C/C(=O)O	1	-1	-2	-2	0	2	.
CC1(C)Oc2ccc(C(=O)NC3CCCC3)cc2NC1=O	-1	.	-1	0	1	-4	.
CC(=O)c1cnc2c(-c3cccc(Br)c3)cnn2c1C	5	0	0	-1	1	30*	34*	RORg DNA counter=>40
COC1C(O)CCC2(CO2)C1C1(C)OC1CC=C(C)C (stereo not drawn)	2	.	-2	-2	-2	-4	.
Cc1n[nH]c(C)c1N1C(=O)c2cccc3c(N4CCCCCC4)ccc(c23)C1=O	-2	0	-1	1	-1	94*	90*	RORg DNA counter=>40
O=C(CCn1c(=O)c2cccn2c2cccnc21)NCc1cccc(Cl)c1	-1	1	-1	0	-2	64*	64*	RORg DNA counter=4.3*
CCc1cc2ccccc2nc1SCC(=O)Nc1cc(C)on1	1	1	0	4	0	16	.
